High-throughput results deposited in PubChem by several laboratories.
Sampled rows, rich in hits. Any-hit rate of the full collection: about 0.51%.
AddAB inh – less growth of phage-infected E. coli with AddAB | AID 435030 | E. coli expressing H. pylori AddAB, absorbance growth | 330,000 tested, 0.29% active | inhibition, % at 11.9 µM; in the data active = inhibition above about 12%
E coli growth-1 – counter-screen for AddAB inhibitors: E. coli growth inhibition | E. coli V3065 growth, OD600 absorbance, 18 h | inhibition, % at 11.9 µM | 330,000 tested, 0.27% active;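 active = inhibition above the campaign's mean inhibition across all tested compounds plus 3 SD, cut at about 9.9% in these data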;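 note: uninfected addAB+ strain grown without phage in ampicillin broth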
Tat transport – blocks Tat-dependent protein export in E. coli. E. coli MC4100 TorA-mCherry Tat export, fluorescence. AID 488895. inhibition, % at 10 µM. 340,000 tested, 0.036% active;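 active = mean replicate inhibition at least 50% and at least half of replicates individually reaching 50%; inconclusive = only one of the two criteria met; inactive = neither criterion met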;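 note: exported cargo escapes ClpAP degradation while cytoplasmic cargo is degraded and loses fluorescence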
phage Ecoli inh – E. coli growth loss with phage present; growth absorbance; inhibition, % at 11.9 µM; 360,000 tested, 0.26% active; AID 651602; in the data active = inhibition above about 11%
E coli growth-2 – inhibitors of Escherichia coli growth | OD600, 23 h; hits give low values | OD600 absorbance (test concentration not listed) | 330,000 tested, 0.21% active | AID 1053175;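 active = OD600 absorbance below the run mean of sample wells minus 3.6 SD, in any replicate, cut at about 0.56 in these data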
AddAB confirm – confirmation screen: growth loss of phage-infected E. coli expressing H. pylori AddAB. E. coli V3065 expressing H. pylori AddAB, T4 phage, OD; T4 phage with gene 2 nonsense mutations. 880 tested, 64% active. shares compounds with AddAB inh. AID 488942. inhibition, % at 11.9 µM;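 active = mean inhibition above a set limit taken from the earlier primary screen, cut at about 13% in these data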;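 note: higher means less bacterial growth since AddAB block lets phage replicate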
RecBCD counter – reduces growth of phage-infected RecBCD+ E. coli, AddAB inhibitor counter-screen; 880 tested, 73% active; E. coli V66 + mutant T4 phage, OD growth; inhibition, % at 11.9 µM; shares compounds with AddAB inh;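 active = mean inhibition above the mean of solvent-only control wells plus 3 SD, cut at about 4% in these data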;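 note: optical density read after an 18 h incubation at 37 °C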
Bact viability – reduces bacterial viability, AddAB inhibitor counter-screen. shares compounds with AddAB inh. absorbance (AddAB counterscreen). inhibition, % at 11.9 µM. 880 tested, 35% active; in the data active = inhibition above about 25%
RecBCD conf – growth loss of phage-infected V66 E. coli, RecBCD confirmation screen; shares compounds with phage Ecoli inh; E. coli V66 + T4 2- phage, growth OD; inhibition, % at 11.9 µM; 890 tested, 45% active; AID 651982;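 active = mean inhibition over triplicates exceeding the hit threshold derived in the original primary screen, cut at about 11% in these data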
Ecoli viability – inhibits E. coli viability, flagging RecBCD hits as nonselective. shares compounds with phage Ecoli inh. absorbance (OD) growth. inhibition, % at 11.9 µM. 890 tested, 29% active. AID 651983; in the data active = inhibition above about 20%;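 note: E. coli strain V66 grown with compound alone and no phage infection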
AddAB counter – growth loss of phage-infected AddAB E. coli, RecBCD counter-screen; shares compounds with phage Ecoli inh; E. coli expressing H. pylori AddAB + T4 phage, OD growth; gene 2 mutant T4, recBCD-deleted host; inhibition, % at 11.9 µM; 890 tested, 45% active; AID 651984;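 active = mean inhibition above the solvent-only control wells' mean plus 3 SD, cut at about 22% in these data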;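 note: higher means less bacterial growth from phage killing when AddAB is blocked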
Each line names hits and unclear results; the compound was inactive in the other large screens (follow-up assays come after a bar, where shown).

O=C(Cn1c(=O)oc2cc(S(=O)(=O)N3CCCCCC3)ccc21)NC1CCCCCCC1	none
COc1ccc(-c2cc(N3CCCC3)n3ncnc3n2)cc1	AddAB inh 17, E coli growth-1 20, phage Ecoli inh 14 | AddAB confirm 21 | RecBCD counter 14 | Bact viability inactive | RecBCD conf inactive | Ecoli viability inactive | AddAB counter inactive
C[C@H]1c2cccc(O)c2C(=O)C2C(=O)C3(O)C(=O)C(C(N)=O)C(=O)[C@@H](N(C)C)[C@@H]3[C@@H](O)[C@@H]21 (some centres undefined)	AddAB inh 100, E coli growth-1 100, Tat transport 148, phage Ecoli inh 98 (no result: E coli growth-2) | AddAB confirm 100 | RecBCD counter 100 | Bact viability 101 | RecBCD conf 99 | Ecoli viability 100 | AddAB counter 101
CC(C)(C)OC(=O)C(C)(C)ON=C(C(=O)O)c1csc(N)n1	none (no result: AddAB inh, E coli growth-1, Tat transport, phage Ecoli inh)
CCCC(=O)NC(c1cccs1)c1cc(Cl)c2cccnc2c1O (centres undefined)	AddAB inh 26.8, E coli growth-1 28.6, phage Ecoli inh 21.0 | AddAB confirm 22.5 | RecBCD counter 20.4 | Bact viability inactive | RecBCD conf 11.2 | Ecoli viability inactive | AddAB counter inactive
COc1ccccc1-n1c(=O)oc2ccc(Cl)cc2c1=O	AddAB inh 12.3, phage Ecoli inh 12.2 | AddAB confirm inactive | RecBCD counter 10.4 | Bact viability inactive | RecBCD conf inactive | Ecoli viability inactive | AddAB counter inactive
O=[N+]([O-])c1ccc(-c2cnc(NO)nc2)cc1	AddAB inh 32.9, E coli growth-1 30.8, phage Ecoli inh 30.7 | AddAB confirm 42.4 | RecBCD counter 30.2 | Bact viability 39.8 | RecBCD conf 30.8 | Ecoli viability 35.9 | AddAB counter 44.9
CCOC1OC(C(=O)N2CCN(Cc3ccccc3)CC2)=CC(c2ccccc2)C1CCCO (centres undefined)	none (no result: AddAB inh, E coli growth-1, Tat transport, phage Ecoli inh)
Cc1nnnn1C(=Cc1ccccc1)C(=O)OCC(=O)N1CC2(C)CC1CC(C)(C)C2 (centres undefined)	none (no result: AddAB inh, E coli growth-1, Tat transport, phage Ecoli inh)
O=C(NCCCn1ccnc1)C(=O)NCC(c1ccco1)N1CCN(c2ccccc2)CC1 (centres undefined)	none
O=C(COc1cccc2cccnc12)Nc1nccs1	none
C=C1c2cccc(O)c2C(O)=C2C(=O)[C@]3(O)C(O)=C(C(N)=O)C(=O)[C@@H](N(C)C)[C@@H]3[C@@H](O)[C@H]12	AddAB inh 57, E coli growth-1 47, Tat transport 140, phage Ecoli inh 100, E coli growth-2 0.059 | AddAB confirm 97 | RecBCD counter 99 | Bact viability 97 | RecBCD conf 104 | Ecoli viability 105 | AddAB counter 104
CCn1cc(C(=O)O)c(=O)c2ccc(C)nc21	AddAB inh 98, E coli growth-1 82, phage Ecoli inh 82, E coli growth-2 0.063 | AddAB confirm 94 | RecBCD counter 33 | Bact viability 90 | RecBCD conf 45 | Ecoli viability 78 | AddAB counter 99
Nc1[nH]c(=O)ncc1F	AddAB inh 28, E coli growth-1 19, phage Ecoli inh 29 | AddAB confirm 45 | RecBCD counter 20 | Bact viability 44 | RecBCD conf 32 | Ecoli viability 24 | AddAB counter 52
CCN1C(=O)C2C(c3ccc(-c4ccc5c(c4)OCO5)c(OC)c3)N[C@@](Cc3ccccc3)(C(=O)OC)C2C1=O (some centres undefined)	none (no result: AddAB inh, E coli growth-1, Tat transport, phage Ecoli inh)
Cc1nc(Nc2ccc(S(N)(=O)=O)cc2)oc1C	AddAB inh 15.4, E coli growth-1 9.9, phage Ecoli inh 11.9 | AddAB confirm inactive | RecBCD counter 5.3 | Bact viability inactive | RecBCD conf inactive | Ecoli viability inactive | AddAB counter 40.5
Cc1noc(NS(=O)(=O)c2ccc(N/C=C\C(=O)c3ccncc3)cc2)c1C	none
c1cncc(CNc2ccc3c(c2)OCO3)c1	none
O=C(Nc1nc(-c2cccs2)c(C(=O)C(F)(F)F)s1)c1ccccc1	none
O=C(COC(=O)Cc1c[nH]c2ccccc12)Nc1c(Cl)cccc1C(F)(F)F	none
CC(=NNC(=O)c1cccnc1)C1=C(O)CC(C)(C)CC1=O	none (no result: AddAB inh, E coli growth-1, Tat transport, phage Ecoli inh)
CCCCC(=O)NC(c1ccccc1Cl)c1ccc2cccnc2c1O (centres undefined)	AddAB inh 19, E coli growth-1 28, phage Ecoli inh 21 (no result: E coli growth-2) | AddAB confirm 22 | RecBCD counter 19 | Bact viability inactive | RecBCD conf 14 | Ecoli viability inactive | AddAB counter 24
CCCCCCC(=O)N1CCN(c2cc3c(cc2F)c(=O)c(C(=O)O)cn3CC)CC1	none (no result: E coli growth-2)
CC(=O)OCC1=C(C(=O)O)N2C(=O)C(NC(=O)C(C)Cn3nc(C)c(Cl)c3C)C2SC1 (centres undefined)	none
C=CCc1cccc(/C=N/NC(=O)CCC(=O)Nc2ccc(F)cc2)c1O	AddAB inh 13, E coli growth-1 11, phage Ecoli inh 13 (no result: E coli growth-2) | AddAB confirm 14 | RecBCD counter 16 | Bact viability inactive | RecBCD conf inactive | Ecoli viability inactive | AddAB counter inactive
C/C(C=NNC(=O)Cn1cnc2ccccc21)=C\c1ccccc1	none (no result: AddAB inh, E coli growth-1, Tat transport, phage Ecoli inh)
O=C(CSC1=NNC(c2ccccn2)S1)Nc1ccccc1 (centres undefined)	AddAB inh 12.6, phage Ecoli inh 11.0 | AddAB confirm 35.2 | RecBCD counter 13.5 | Bact viability inactive | RecBCD conf inactive | Ecoli viability inactive | AddAB counter 37.7
CN(C)c1ccc(O)c2c1CC1CC3[C@@H](N(C)C)C(=O)C(C(N)=O)C(=O)[C@]3(O)C(=O)C1C2=O (some centres undefined)	AddAB inh 98, E coli growth-1 102, Tat transport 145, phage Ecoli inh 101 (no result: E coli growth-2) | AddAB confirm 100 | RecBCD counter 100 | Bact viability 102 | RecBCD conf 100 | Ecoli viability 101 | AddAB counter 98
O=C(/C=C/c1cccs1)NC(=S)NNC(=O)c1ccccc1O	AddAB inh 26, E coli growth-1 22, phage Ecoli inh 21 | AddAB confirm 19 | RecBCD counter 22 | Bact viability inactive | RecBCD conf inactive | Ecoli viability inactive | AddAB counter 23
